From PubChem BioAssay
Potency and affinity values are given separately. Inconclusive results are not listed. Active and inactive are the calls of the source. Unless noted, the rule behind the calls is not given here.

Columns and labels:
[1] = cytotoxicity in PAX8-dependent RMG-1 cells, dose response, cell-based, cherry-pick (AID 687029;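 active = signal drop whose fitted half-maximal concentration is at most twice the top valid dose, in every test run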;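 note: cells exposed to compound for 96 hours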)
[2] = cytotoxicity in IOSE-T80 ovarian epithelial cells, dose response, selectivity assay for PAX8 inhibitor project, cell-based, cherry-pick (AID 687032;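 active = fitted half-maximal concentration for viability loss no higher than twice the top valid dose, in every repeat run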;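 note: cells exposed to compound for 96 h before reading; 0% = neutral control wells and -100% = 2 µM mitoxantrone kill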)
[3] = inhibitors of CMV-promoter luciferase reporter, dose response, counter-screen for Pax8 inhibitor project, cell-based, HEK293, luminescence, dry powder (AID 743020;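 active = signal-lowering compounds whose fitted half-maximal concentration is at or below twice the top tested dose in every run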;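 note: HEK293 cells stably expressing the CMV luciferase reporter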)
[4] = non-specific cell cytotoxicity, dose response, cytotoxicity control for PAX8 inhibitor project, plate reader, dry powder samples (AID 743021)
[5] = IGROV1 ovarian cancer cell cytotoxicity, dose response, PAX8 inhibitor project, plate reader, dry powder samples (AID 743043);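 note: more negative means fewer viable cells or more cytotoxicity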
[6] = NIH:OVCAR-3 ovarian cancer cell cytotoxicity, dose response, PAX8 inhibitor project, plate reader, dry powder samples (AID 743044); conditions: max activity: at 35 µM, hits give low values unless noted
[7] = IOSE-T80 ovarian epithelial cell cytotoxicity, dose response, cytotoxicity control for PAX8 inhibitor project, plate reader, dry powder samples (AID 743045);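 note: 0% = neutral control median and -100% = positive control median; more negative values mean more cell killing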
[8] = A2780 ovarian cancer cell cytotoxicity, dose response, cytotoxicity control, plate reader, dry powder samples (AID 743046);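 note: 0% = neutral control wells and -100% = cytotoxic reference compound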

Measured: max activity

CN1c2ccc(-c3ccccc3)cc2[C@@H]2[C@@H](CCN2C(=O)NC2CCCCC2)[C@@H]1CO
inactive: [1] | [2] | [3] | [4] | [5] | [6] 7.48% [at 0.26 µM, hits give low values] | [7] | [8]

Cc1cccc(-c2ccc([C@H]3[C@@H](CO)N4CCCCN(S(=O)(=O)c5cccc(C)c5)C[C@@H]34)cc2)c1
inactive: [1] | [2] | [3] | [4] | [5] | [6] -13.6% | [7] | [8]

C[C@H]1CN([C@@H](C)CO)S(=O)(=O)c2ccc(-c3ccc(C#N)cc3)cc2O[C@@H]1CN(C)Cc1cccc(F)c1
inactive: [1] | [2] | [3] | [4] | [5] | [6] -11.6% [at 16 µM, hits give low values] | [7] | [8]

COc1ccc(CN(C)C[C@@H]2OCCCC[C@H](C)Oc3ccc(NC(=O)Nc4cccc5ccccc45)cc3C(=O)N([C@H](C)CO)C[C@H]2C)cc1
inactive: [1] | [2] | [3] | [4] | [5] | [6] -16.9% | [7] | [8]

COc1cccc(S(=O)(=O)N(C)C[C@@H]2Oc3cc(C4=CCCCC4)ccc3S(=O)(=O)N([C@@H](C)CO)C[C@H]2C)c1
inactive: [1] | [2] | [3] | [4] | [5] | [6] -34.5% [at 0.5 µM, hits give low values] | [7] | [8]

C[C@@H]1CCCCO[C@H](CN(C)Cc2ccc3c(c2)OCO3)[C@@H](C)CN([C@@H](C)CO)C(=O)c2cc(NS(=O)(=O)c3ccc(Cl)cc3)ccc2O1
inactive: [1] | [2] | [3] | [4] | [5] | [6] -40.7% [at 16 µM, hits give low values] | [7] | [8]

Cc1ccc(S(=O)(=O)N(C)C[C@H]2OCCCC[C@H](C)Oc3ccc(NS(=O)(=O)c4ccc(Cl)cc4)cc3C(=O)N([C@@H](C)CO)C[C@@H]2C)cc1
inactive: [1] | [2] | [3] | [4] | [5] | [6] 10.8% [at 2.1 µM, hits give low values] | [7] | [8]

CCCC#Cc1ccc2c(c1)O[C@H](CN(C)Cc1ccccc1)[C@@H](C)CN([C@H](C)CO)S2(=O)=O
inactive: [1] | [2] | [3] | [4] | [5] | [6] 7.94% [at 1 µM, hits give low values] | [7] | [8]

COc1cccc(S(=O)(=O)Nc2ccc3c(c2)[C@H]2C[C@H](CC(=O)NCc4ccccc4F)O[C@H](CO)[C@H]2O3)c1
inactive: [1] | [2] | [3] | [4] | [5] | [6] 44.6% [at 0.5 µM, hits give low values] | [7] | [8]

C[C@@H]1CCCCO[C@@H](CN(C)Cc2ccc(Cl)c(Cl)c2)[C@H](C)CN([C@H](C)CO)C(=O)c2cc(NS(=O)(=O)c3ccc(F)cc3)ccc2O1
inactive: [1] | [2] | [3] | [4] | [5] | [6] -22% | [7] | [8]

O=C(C[C@H]1C[C@@H]2c3cc(NC(=O)Nc4ccc(C(F)(F)F)cc4)ccc3O[C@@H]2[C@@H](CO)O1)NCCc1ccccc1
inactive: [1] | [2] | [3] | [4] | [5] | [6] -7.36% [at 8 µM, hits give low values] | [7] | [8]

C[C@H]1CCCCO[C@H](CN(C)Cc2ccc(Cl)c(Cl)c2)[C@@H](C)CN([C@@H](C)CO)C(=O)c2cc(NC(=O)Nc3ccccc3)ccc2O1
inactive: [1] | [2] | [3] | [4] | [5] | [6] -18.6% | [7] | [8]

CC(C)CC#Cc1ccc2c(c1)O[C@@H](CN(C)S(=O)(=O)c1ccc(F)cc1)[C@H](C)CN([C@@H](C)CO)S2(=O)=O
inactive: [1] | [2] | [3] | [4] | [5] | [6] 21.6% [at 4.2 µM, hits give low values] | [7] | [8]

C[C@@H]1CCCCO[C@H](CN(C)Cc2ccc(C(F)(F)F)cc2)[C@@H](C)CN([C@@H](C)CO)C(=O)c2cc(NS(=O)(=O)c3ccccc3)ccc2O1
inactive: [1] | [2] | [3] | [4] | [5] | [6] -9.99% | [7] | [8]

N#Cc1cccc(-c2ccc3c(c2)[C@@H]2[C@@H](CCN2C(=O)C2CCCCC2)[C@@H](CO)N3)c1
inactive: [1] | [2] | [3] | [4] | [5] | [6] 11.5% [at 16 µM, hits give low values] | [7] | [8]

COCCNC(=O)C[C@@H]1C[C@H]2c3cc(NC(=O)Nc4ccc(C(F)(F)F)cc4)ccc3O[C@H]2[C@H](CO)O1
inactive: [1] | [2] | [3] | [4] | [5] | [6] -18.8% | [7] | [8]

C[C@@H]1CCCCO[C@@H](CN(C)Cc2ccc(Cl)c(Cl)c2)[C@H](C)CN([C@H](C)CO)C(=O)c2cc(NC(=O)Nc3ccc(F)cc3)ccc2O1
inactive: [1] | [2] | [3] | [4] | [5] | [6] -37% | [7] | [8]

O=C(C[C@@H]1CC[C@H]2[C@@H](COC[C@@H](O)CN2Cc2cccc(C(F)(F)F)c2)O1)NCc1ccc(F)cc1
inactive: [1] | [2] | [3] | [4] | [5] | [6] 13.4% [at 2.1 µM, hits give low values] | [7] | [8]

COc1ccc(-c2ccc3c(c2)[C@@H]2[C@@H](CCN2C(=O)C2CCCC2)[C@H](CO)N3C)cc1
inactive: [1] | [2] | [3] | [4] | [5] | [6] -19.3% [at 18 µM, hits give low values] | [7] | [8]

C[C@@H]1CCCCO[C@H](CN(C)Cc2ccc(Cl)c(Cl)c2)[C@H](C)CN([C@@H](C)CO)C(=O)c2cc(NC(=O)Nc3ccc(F)cc3)ccc2O1
inactive: [1] | [2] | [3] | [4] | [5] | [6] 22.7% [at 8 µM, hits give low values] | [7] | [8]

COc1ccc(NC(=O)Nc2ccc3c(c2)C(=O)N([C@@H](C)CO)C[C@@H](C)[C@@H](CN(C)Cc2ccc(Cl)c(Cl)c2)OCCCC[C@@H](C)O3)cc1
inactive: [1] | [2] | [3] | [4] | [5] | [6] -14.2% | [7] | [8]

Cc1ccc(S(=O)(=O)Nc2ccc3c(c2)C(=O)N([C@H](C)CO)C[C@@H](C)[C@H](CN(C)S(=O)(=O)c2ccc(Cl)cc2)OCCCC[C@H](C)O3)cc1
inactive: [1] | [2] | [3] | [4] | [5] | [6] -15.5% | [7] | [8]

CN1c2ccc(C3=CCCCC3)cc2[C@H]2[C@H](CCN2C(=O)NC2CCCCC2)[C@@H]1CO
inactive: [1] | [2] | [3] | [4] | [5] | [6] 17.4% [at 0.56 µM, hits give low values] | [7] | [8]

Cc1ccc(S(=O)(=O)N(C)C[C@@H]2OCCCC[C@@H](C)Oc3ccc(NS(=O)(=O)c4ccc(Cl)cc4)cc3C(=O)N([C@H](C)CO)C[C@H]2C)cc1
inactive: [1] | [2] | [3] | [4] | [5] | [6] -13.3% [at 4.2 µM, hits give low values] | [7] | [8]

C[C@H]1CN([C@@H](C)CO)C(=O)c2c(c3ccccc3n2C)-c2ccccc2CO[C@H]1CN(C)S(=O)(=O)c1ccc(C(F)(F)F)cc1
inactive: [1] | [2] | [3] | [4] | [5] | [6] -24.4% | [7] | [8]

C[C@@H]1CCCCO[C@@H](CN(C)Cc2ccccc2)[C@H](C)CN([C@H](C)CO)C(=O)c2cc(NC(=O)Nc3ccc(C(F)(F)F)cc3)ccc2O1
inactive: [1] | [2] | [3] | [4] | [5] | [6] -20.2% [at 16 µM, hits give low values] | [7] | [8]

Cc1ccc(S(=O)(=O)N(C)C[C@@H]2OCCCC[C@H](C)Oc3ccc(NS(=O)(=O)c4cccs4)cc3C(=O)N([C@H](C)CO)C[C@H]2C)cc1
inactive: [1] | [2] | [3] | [4] | [5] | [6] 5.96% | [7] | [8]

C[C@@H]1CN([C@@H](C)CO)C(=O)Cc2cc(NC(=O)Nc3ccc(C(F)(F)F)cc3)ccc2O[C@H]1CN(C)Cc1ccc(Oc2ccccc2)cc1
inactive: [1] | [2] | [3] | [4] | [5] | [6] -19.5% | [7] | [8]

COc1ccc(S(=O)(=O)N(C)C[C@H]2OCCCC[C@@H](C)Oc3ccc(NS(=O)(=O)c4c(C)noc4C)cc3C(=O)N([C@H](C)CO)C[C@H]2C)cc1
inactive: [1] | [2] | [3] | [4] | [5] | [6] -13.5% | [7] | [8]

C[C@@H]1CN([C@H](C)CO)C(=O)c2cc(NS(=O)(=O)c3cccs3)ccc2O[C@@H](C)CCCCO[C@H]1CN(C)Cc1ccc(C(F)(F)F)cc1
inactive: [1] | [2] | [3] | [4] | [5] | [6] -10.6% [at 16 µM, hits give low values] | [7] | [8]
